# Source: PubChem
# Only some compounds are listed: those with a hit (about 22% of all), similar ones and a draw of the others.
# Shiga toxin inh – inhibitors of Shiga toxin in Vero cells | AID 2315 | 290,000 compounds, 9.2% hits | Vero cells, Shiga toxin protein synthesis inhibition reporter | inhibition, % at 38.7 µM; in the data active = inhibition mostly above about 28%, no sharp cut-off; inactive = mostly below about 43%; also: 0% is about no effect
# Pf growth 48h – P. falciparum growth inhibition at 48 hours (one generation); 310,000 compounds, 5.9% hits; Potency, µM (series often up to 28.7 µM), for inactives: at the highest dose activity change, negative = inhibition, most hits filed as inhibitors; P. falciparum luciferase growth in erythrocytes, 48 h; also: potency is read from the fitted curve at half-maximal effect; % is scaled to controls: 0 for no effect and ±100 for the full control effect
#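 Cell-based growth assay: transgenic P. falciparum expressing firefly luciferase, cultured in red cells within RPMI 1640 containing 0.5% w/v Albumax, 24 mM bicarbonate and gentamycin. A drop in luciferase activity indicates inhibition.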
# LmPK inhibitor – LmPK (Leishmania mexicana) enzyme inhibition. Q27686. Potency, µM (series often up to 57.5 µM), inactives show at the highest dose activity change, negative = inhibition, most hits filed as inhibitors. AID 1721. purified LmPK, Kinase-Glo ATP luminescence, 1 h. 290,000 compounds, 0.37% hits; also: potency is read from the fitted curve at half-maximal effect; % is scaled to controls: 0 for no effect and ±100 for the full control effect
# Target sequence (Q27686 whole entry, looked up): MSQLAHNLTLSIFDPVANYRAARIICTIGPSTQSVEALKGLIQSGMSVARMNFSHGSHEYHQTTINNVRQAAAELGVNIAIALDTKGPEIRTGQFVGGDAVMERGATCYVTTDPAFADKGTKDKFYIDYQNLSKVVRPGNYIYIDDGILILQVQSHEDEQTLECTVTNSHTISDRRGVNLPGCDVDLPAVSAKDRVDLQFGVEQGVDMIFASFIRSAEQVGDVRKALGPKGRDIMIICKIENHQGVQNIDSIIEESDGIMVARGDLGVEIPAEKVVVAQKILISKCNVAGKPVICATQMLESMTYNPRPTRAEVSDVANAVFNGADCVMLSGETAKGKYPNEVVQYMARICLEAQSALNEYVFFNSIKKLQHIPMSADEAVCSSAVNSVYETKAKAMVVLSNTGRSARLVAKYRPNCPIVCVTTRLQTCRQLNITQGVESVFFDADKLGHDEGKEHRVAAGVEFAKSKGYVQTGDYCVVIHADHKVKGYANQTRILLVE
#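 In 50 mM imidazole pH 7.2 with 7 mM MgCl2, LmPK (0.1 nM) turned over PEP (0.5 mM) and ADP (0.1 mM) for 1 h at room temperature. Luciferase read-out of ATP.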
# CHX counter – counter-screen hit for Shiga toxin inhibitors, cycloheximide | max response, % | 300,000 compounds, 12% hits | cell reporter, cycloheximide protein synthesis inhibition counterscreen | AID 2314; in the data active = max response mostly above about 13%, no sharp cut-off; inactive = mostly below about 14%; also: read at 38.3 µM for the half of the compounds with a filed dose; 0% is about no effect
# Pf growth 96h – inhibits malaria parasite growth, 96 h; P. falciparum luciferase reporter growth, 96 h; Potency, µM (highest dose often 28.7 µM), inactives show at the top dose activity change, negative = inhibition, most hits filed as inhibitors; 320,000 compounds, 6.9% hits; AID 504834; also: potency is read from the fitted curve at half-maximal effect; % is scaled to controls: 0 for no effect and ±100 for the full control effect
#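 Two parasite generations (96 h, 37 C, 5% CO2) of compound exposure in infected erythrocytes (0.05% parasitemia, 2% hematocrit). Luciferase-reporter P. falciparum; decreased luminescence indicates inhibited growth, aimed at apicoplast-acting delayed death.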
# * = called active by the depositor; ? = inconclusive; . = no result shown; [ ] = another dose, or the depositor's remark. Unless noted, calls follow the shape of the dose curve; as a rule, active = well fitted inhibition curve with a large enough effect; inconclusive = small, poorly fitted or top-dose-only effect, or another doubt; inactive = no such curve, though single readings can be large or run the other way.
SMILES,Shiga toxin inh,Pf growth 48h,LmPK inhibitor,CHX counter,Pf growth 96h
COc1cccc(NC(=O)c2cccc(N3C(=O)C4C5C=CC(C5)C4C3=O)c2)c1 (centres undefined),18,?,0%,12,?
Cc1cc(Nc2ccc(F)cc2)nc(N)n1,22,?,-7%,13,9.3µM*
COc1ccc(C(=O)OCC(=O)c2ccc(C3CCCCC3)cc2)cc1,7,5%,3%,13*,29%
O=C(CCc1ccc(S(=O)(=O)NC2CCCCC2)cc1)NCc1cccnc1,31,-11%,1%,15*,8%
Cc1ccn2cc(CCNC(=O)C3CC=CCC3C(=O)O)nc2c1 (centres undefined),77*,21%,-2%,20*,18%
C=C(C)CN(CC)C(=O)CSc1ccc(S(=O)(=O)N2CCN(C)CC2)cn1,.,10µM*,.,.,?
COP(=O)(OC)C(NC(=O)Nc1ccccc1)c1ccccc1 (centres undefined),-9,13%,1%,-3,5%
COCCNc1nc2c(c(=O)[nH]c(=O)n2C)n1CCCc1ccccc1,.,0%,-2%,-2,-10%
CCOC(=O)c1sc(NC(=O)C2CC(=O)N(c3ccc(C)cc3)C2)nc1C (centres undefined),-4,9%,-1%,-6,53%
CN1CCN(CC(=O)Nc2nc3ccccc3s2)CC1,26,30%,-1%,18*,0%
O=C(CCOc1ccccc1)Nc1cccc([N+](=O)[O-])c1,50*,39%,2%,20*,1%
COc1ccc(C)cc1N(C(=O)c1ccco1)C(C(=O)NC1CCCC1)c1cc(OC)c(OC)c(OC)c1 (centres undefined),24,?,-11%,-4,0%
O=C(c1ccc(NS(=O)(=O)c2ccc3[nH]c(=O)[nH]c3c2)cc1)N1CCN(c2ccccc2O)CC1,.,3%,.,.,?
COc1ccccc1C(=O)NC(=S)N1CCc2ccccc21,7,-10%,3%,3,-30%[5.75 µM]
COc1cc(-c2nnc(SCC(=O)NC3CCS(=O)(=O)C3)o2)cc(OC)c1OC (centres undefined),-3,11%,0%,0,10%
CCc1ccccc1NC(=O)/C(=C/c1ccco1)c1ccccc1,-4,.,3%,8,1.9µM*
Cc1ccc(-c2nn(-c3ccccc3)cc2/C=N/NC(=O)c2ccncc2)o1,58*,10%,2%,65*,24%
Cc1cnc(NC(=O)Cc2ccc(Br)cc2)s1,2,4%,-5%,2,?
COc1ccc(-c2cc(-c3ccc(Br)cc3)nc3ncnn23)cc1OC,3,.,9%,-4,?
O=C1C2C3CCC(CC3)C2C(=O)N1c1ccccc1 (centres undefined),-8,-18%,7%,-1,1%
Cc1ccc(/C=N/Nc2ncc(Cl)cc2Cl)s1,44,.,-8%,34*,?
COc1ccc(N(C)C(=O)c2ccc3snnc3c2)cc1,21,0%,4%,5,10µM*
COc1ccc(NC(=O)c2nc3ccccc3s2)cc1,25*,0%,16µM*,91*,274%
Cc1ccc(N)c(N)c1,157*,28%,.,51*,93%
COC(C(=O)Nc1c(F)cccc1F)c1ccccc1 (centres undefined),-11,-1%,-4%,-2,21%
SMILES,Shiga toxin inh,Pf growth 48h,LmPK inhibitor,CHX counter,Pf growth 96h
Nc1nn(S(=O)(=O)c2ccccc2)cc1-c1cccc([N+](=O)[O-])c1,4,10µM*,15%,13,20%
Cc1cc(C)n(-c2nc3ccccc3c(=O)n2OCC#N)n1,115*,1.3µM*,-5%,38*,0.37µM*
CN(C)CCNc1nc2sc3c(c2c(=O)n1Cc1ccccc1)CCCCC3,-6,?,2%,-1,?
CC(C)c1ccc(NC(=O)CN2CCN(c3ccccn3)CC2)cc1,6,10%,-8%,-5,23%
COc1ccc(C(=O)N/N=C/c2cccc3cccnc23)cc1,-4,?,2%,-2,293%
Cc1ccc(OCC(=O)N2CCN(S(C)(=O)=O)CC2)cc1,8,?,-1%,5,0%
Cc1ccc(S(=O)(=O)NCCCNS(=O)(=O)c2ccccc2)cc1,.,42%,4%,-3,20%
CCc1sc(C(=O)Nc2ccc(F)cc2C)cc1C,74*,0%,3%,15*,26%
Cc1ccc(C)c(S(=O)(=O)N2CCN(Cc3ccc(O)c4ncccc34)CC2)c1,-6,-12%,6%,-3,4.1µM*
O=C(Nc1ccccc1F)c1ccc(C(=O)c2ccccc2)cc1,75*,85%,4%,29*,117%
Cc1ccc(SCCNC(=O)/C=C/c2cccc([N+](=O)[O-])c2)cc1,-13,21%,2%,-1,30%
COCCOC(=O)c1[nH]c2c(c1C)C(=O)CC(c1cc(OC)ccc1OC)C2 (centres undefined),-2,2%,6%,-2,?
COc1ccc(C)cc1-n1c(SCC(=O)NCC2CCCO2)nc2c([nH]c3ccccc32)c1=O (centres undefined),-7,9.3µM*,-2%,0,?
Cc1cc(C(=O)Nc2c(F)c(F)c(F)c(F)c2F)n(-c2ccccc2)n1,-10,7%,12%,-3,?
O=C(CNC(=O)c1ccccc1C(=O)O)c1ccccc1,62*,125%,-6%,49*,59%
O=[N+]([O-])c1ccc(N=Nc2ncc[nH]2)cc1,45,?,-11%,16*,32%
COc1ccccc1NC(=O)c1sc(NC(=O)c2ccco2)c(C#N)c1C,-6,.,6%,-2,9%
CCCCNC(=NCc1cccc(C(F)(F)F)c1)Nc1ccccc1,-11,.,2%,-2,?
COc1cccc(C(=O)Nc2ccccc2F)c1,98*,80%,-29%,30*,32%
Cc1cccc(-n2c(C)nc3ccccc3c2=O)n1,24,65%,-2%,14,5.2µM*
Cc1ccc(NC(=O)CSCC(=O)NCCc2ccccc2)c(C)c1,.,3%,.,.,?
O=C(Nc1ccc2c(c1)OCO2)NC1CCN(Cc2ccccc2)CC1,41*,?,-6%,36*,.
CN1CCc2c(sc3nc(NN)n(-c4ccc(Cl)cc4)c(=O)c23)C1,29*,.,-2%,7,?
CN(c1ccccc1)S(=O)(=O)c1cccc(NC(=O)CN2C(=O)NC3(CCCC3)C2=O)c1,.,-25%,.,.,?
O=c1[nH]c(-c2ccccn2)nc(C(F)(F)F)c1Br,15,5.9µM*,3%,-3,7.4µM*
CSCCC(NS(=O)(=O)c1ccccc1F)C(=O)NCCCn1nc(C)cc1C (centres undefined),.,6%,.,.,31%
CCCC1=Nc2cc(C(=O)N3CCC(C(=O)OCC)CC3)ccc2Sc2ccccc21,-10,8.3µM*,-1%,-2,9.3µM*
